This passage reports residual activity results from ChEMBL document CHEMBL2218924, “A broad activity screen in support of a chemogenomic map for kinase signalling research and drug discovery” (Biochem J, 2013).

In experiment [1] the target is T1, Serine/threonine-protein kinase BRSK1 (Homo sapiens) (UniProt Q8TDC3).
T1 sequence (whole entry): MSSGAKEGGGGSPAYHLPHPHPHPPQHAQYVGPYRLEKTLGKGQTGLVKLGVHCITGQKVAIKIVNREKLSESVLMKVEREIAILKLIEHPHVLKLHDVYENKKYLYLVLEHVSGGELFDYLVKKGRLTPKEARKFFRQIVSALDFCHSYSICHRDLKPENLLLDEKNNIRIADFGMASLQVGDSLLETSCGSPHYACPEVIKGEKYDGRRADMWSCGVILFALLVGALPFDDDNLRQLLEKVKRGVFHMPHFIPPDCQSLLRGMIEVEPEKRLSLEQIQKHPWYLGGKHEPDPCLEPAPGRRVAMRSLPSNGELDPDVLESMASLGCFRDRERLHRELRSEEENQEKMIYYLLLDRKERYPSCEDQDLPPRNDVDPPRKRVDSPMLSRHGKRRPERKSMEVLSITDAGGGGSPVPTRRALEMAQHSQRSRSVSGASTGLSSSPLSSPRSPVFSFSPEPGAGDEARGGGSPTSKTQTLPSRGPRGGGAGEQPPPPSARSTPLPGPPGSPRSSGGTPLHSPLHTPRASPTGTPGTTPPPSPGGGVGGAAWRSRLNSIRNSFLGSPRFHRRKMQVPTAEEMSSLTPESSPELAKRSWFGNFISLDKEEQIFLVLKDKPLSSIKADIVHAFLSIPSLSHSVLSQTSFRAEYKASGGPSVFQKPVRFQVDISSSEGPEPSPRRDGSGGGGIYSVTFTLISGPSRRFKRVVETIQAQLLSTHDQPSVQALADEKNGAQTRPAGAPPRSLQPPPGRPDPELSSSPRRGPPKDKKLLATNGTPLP
Particulars: at 1 µM.

Experiment [2] has as its target T1, Serine/threonine-protein kinase BRSK1 (Homo sapiens). Particulars: at 10 µM.
Experiment [3] concerns the target T2, Serine/threonine-protein kinase BRSK2 (Homo sapiens) (UniProt Q8IWQ3).
T2 sequence (whole entry): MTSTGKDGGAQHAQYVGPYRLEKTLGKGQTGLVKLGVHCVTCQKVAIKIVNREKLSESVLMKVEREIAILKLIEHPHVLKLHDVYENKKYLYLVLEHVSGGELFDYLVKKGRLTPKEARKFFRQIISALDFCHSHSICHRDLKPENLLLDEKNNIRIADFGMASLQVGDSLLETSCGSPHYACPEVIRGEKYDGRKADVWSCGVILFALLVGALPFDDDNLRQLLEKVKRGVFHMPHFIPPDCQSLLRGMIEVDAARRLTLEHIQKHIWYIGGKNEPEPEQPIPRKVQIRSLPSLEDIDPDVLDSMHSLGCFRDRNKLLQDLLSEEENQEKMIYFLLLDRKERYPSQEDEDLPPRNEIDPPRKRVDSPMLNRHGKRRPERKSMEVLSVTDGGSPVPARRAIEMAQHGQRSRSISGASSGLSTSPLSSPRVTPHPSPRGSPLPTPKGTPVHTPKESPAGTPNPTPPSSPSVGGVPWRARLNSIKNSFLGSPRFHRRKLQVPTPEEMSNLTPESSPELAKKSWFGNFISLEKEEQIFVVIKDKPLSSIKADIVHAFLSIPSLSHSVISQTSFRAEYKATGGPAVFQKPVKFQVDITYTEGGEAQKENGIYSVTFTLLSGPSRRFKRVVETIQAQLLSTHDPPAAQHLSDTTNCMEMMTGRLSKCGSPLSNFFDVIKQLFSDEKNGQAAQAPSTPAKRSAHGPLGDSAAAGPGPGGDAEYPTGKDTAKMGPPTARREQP
Particulars: at 1 µM.

Experiment [4] addresses T2, Serine/threonine-protein kinase BRSK2 (Homo sapiens). Particulars: at 10 µM.
Experiment [5] deals with T3, Cyclin-dependent kinase 1/cyclin B1 (Homo sapiens) (UniProt P06493+P14635). Particulars: at 1 µM.
The target in experiment [6] is T3, Cyclin-dependent kinase 1/cyclin B1 (Homo sapiens). Particulars: at 10 µM.
Experiment [7] has as its target T4, Cyclin-dependent kinase 2/cyclin A (Homo sapiens) (UniProt P24941+P20248+P78396). Particulars: at 10 µM.
Experiment [8] has as its target T5, Cyclin-dependent kinase 2/cyclin E (Homo sapiens) (UniProt P24864+P24941+O96020). Particulars: at 1 µM.
In experiment [9] the target is T5, Cyclin-dependent kinase 2/cyclin E (Homo sapiens). Particulars: at 10 µM.
Experiment [10] has as its target T6, CDK3/cyclin E (Homo sapiens) (UniProt P24864+O96020+Q00526). Particulars: at 1 µM.
Experiment [11] addresses T6, CDK3/cyclin E (Homo sapiens). Particulars: at 10 µM.
Experiment [12] has as its target T7, Cyclin-dependent kinase 5/CDK5 activator 1 (Homo sapiens) (UniProt Q00535+Q15078). Particulars: at 1 µM.
Experiment [13] deals with T7, Cyclin-dependent kinase 5/CDK5 activator 1 (Homo sapiens). Particulars: at 10 µM.
Experiment [14] shares this target. Particulars: at 1 µM. The source holds these as a separate data set.
Experiment [15] has the same target. Particulars: at 10 µM. This is another data set of the same source.
Experiment [16] has as its target T8, CDK6/cyclin D3 (Homo sapiens) (UniProt P30281+Q00534). Particulars: at 1 µM.
Experiment [17] deals with T8, CDK6/cyclin D3 (Homo sapiens). Particulars: at 10 µM.
Experiment [18] concerns the target T9, Cyclin-dependent kinase 7/ cyclin H (Homo sapiens) (UniProt P51946+P50613). Particulars: at 1 µM.
The target in experiment [19] is T9, Cyclin-dependent kinase 7/ cyclin H (Homo sapiens). Particulars: at 10 µM.
Experiment [20] addresses T4, Cyclin-dependent kinase 2/cyclin A (Homo sapiens). Particulars: at 1 µM.

T3 sequence (P06493 whole entry, looked up): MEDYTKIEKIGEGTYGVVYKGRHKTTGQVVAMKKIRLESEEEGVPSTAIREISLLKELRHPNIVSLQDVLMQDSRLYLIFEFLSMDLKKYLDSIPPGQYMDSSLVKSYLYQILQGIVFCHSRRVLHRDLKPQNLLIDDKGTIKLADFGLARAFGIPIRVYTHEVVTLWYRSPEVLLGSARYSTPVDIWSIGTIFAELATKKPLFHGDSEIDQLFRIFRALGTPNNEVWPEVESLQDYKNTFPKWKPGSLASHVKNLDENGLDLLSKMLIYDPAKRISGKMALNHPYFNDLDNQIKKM
T3 sequence (P14635 whole entry, looked up): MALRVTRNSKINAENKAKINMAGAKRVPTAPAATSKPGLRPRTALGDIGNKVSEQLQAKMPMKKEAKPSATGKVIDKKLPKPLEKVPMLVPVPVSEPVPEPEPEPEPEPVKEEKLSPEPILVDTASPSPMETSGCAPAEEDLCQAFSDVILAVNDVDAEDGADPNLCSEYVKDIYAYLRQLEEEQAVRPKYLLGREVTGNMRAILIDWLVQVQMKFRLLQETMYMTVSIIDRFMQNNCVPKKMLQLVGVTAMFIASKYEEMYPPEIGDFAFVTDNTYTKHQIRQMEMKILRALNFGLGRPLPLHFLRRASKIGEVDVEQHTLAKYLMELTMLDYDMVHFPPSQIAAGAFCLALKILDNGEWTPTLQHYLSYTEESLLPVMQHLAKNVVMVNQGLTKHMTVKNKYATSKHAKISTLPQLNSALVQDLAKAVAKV
T7 sequence (Q00535 whole entry): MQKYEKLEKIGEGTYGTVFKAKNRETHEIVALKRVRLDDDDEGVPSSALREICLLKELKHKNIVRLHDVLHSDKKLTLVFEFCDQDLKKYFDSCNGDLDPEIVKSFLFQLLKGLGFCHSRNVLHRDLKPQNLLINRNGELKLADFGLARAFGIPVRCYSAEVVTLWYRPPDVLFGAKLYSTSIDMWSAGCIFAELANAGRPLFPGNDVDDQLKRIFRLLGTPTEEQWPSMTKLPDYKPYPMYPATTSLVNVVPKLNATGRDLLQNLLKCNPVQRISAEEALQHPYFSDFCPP
T7 sequence (Q15078 99-307 partner limits assumed): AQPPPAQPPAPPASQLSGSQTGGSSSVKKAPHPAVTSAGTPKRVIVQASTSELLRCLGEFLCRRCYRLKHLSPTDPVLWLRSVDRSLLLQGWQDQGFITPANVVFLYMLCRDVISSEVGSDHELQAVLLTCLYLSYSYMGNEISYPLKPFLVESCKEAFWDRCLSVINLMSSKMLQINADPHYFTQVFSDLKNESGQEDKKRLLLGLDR
T6 sequence (O96020 whole entry, looked up): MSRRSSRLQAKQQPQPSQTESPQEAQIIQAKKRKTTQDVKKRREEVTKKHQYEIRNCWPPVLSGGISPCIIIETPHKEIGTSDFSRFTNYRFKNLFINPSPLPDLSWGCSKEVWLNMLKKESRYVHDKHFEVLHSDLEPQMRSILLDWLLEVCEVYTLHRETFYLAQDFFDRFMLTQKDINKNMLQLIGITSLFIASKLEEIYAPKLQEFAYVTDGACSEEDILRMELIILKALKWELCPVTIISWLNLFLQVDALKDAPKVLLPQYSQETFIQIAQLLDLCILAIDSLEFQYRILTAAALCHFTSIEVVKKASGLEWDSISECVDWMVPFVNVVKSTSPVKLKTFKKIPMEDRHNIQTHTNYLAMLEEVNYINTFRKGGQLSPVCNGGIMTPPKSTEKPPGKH
T6 sequence (P24864 whole entry, looked up): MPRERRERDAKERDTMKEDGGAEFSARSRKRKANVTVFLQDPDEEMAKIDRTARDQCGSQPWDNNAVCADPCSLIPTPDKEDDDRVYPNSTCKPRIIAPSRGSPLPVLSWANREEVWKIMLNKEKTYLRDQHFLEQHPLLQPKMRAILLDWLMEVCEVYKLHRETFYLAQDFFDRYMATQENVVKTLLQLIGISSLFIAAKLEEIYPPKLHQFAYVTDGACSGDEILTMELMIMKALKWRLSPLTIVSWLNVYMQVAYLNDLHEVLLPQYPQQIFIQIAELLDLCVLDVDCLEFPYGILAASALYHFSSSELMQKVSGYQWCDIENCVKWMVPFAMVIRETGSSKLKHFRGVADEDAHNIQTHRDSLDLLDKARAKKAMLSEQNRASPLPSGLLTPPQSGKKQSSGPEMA
T6 sequence (Q00526 whole entry, looked up): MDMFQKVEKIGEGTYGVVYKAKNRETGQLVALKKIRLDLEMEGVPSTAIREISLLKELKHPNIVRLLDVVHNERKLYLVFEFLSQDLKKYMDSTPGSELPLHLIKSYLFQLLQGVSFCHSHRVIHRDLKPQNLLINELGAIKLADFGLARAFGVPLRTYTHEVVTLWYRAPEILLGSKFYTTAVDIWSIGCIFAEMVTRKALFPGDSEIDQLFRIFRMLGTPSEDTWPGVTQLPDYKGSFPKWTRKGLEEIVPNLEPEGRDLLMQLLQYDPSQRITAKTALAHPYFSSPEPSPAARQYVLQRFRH

`O=c1cc(N2CCOCC2)oc2c1ccc1ccccc12`: the residual activity in experiment [1] worked out at 91%; in [2] it was 96%; in [3], 102%; in experiment [4] it was 108%; in experiment [5], 106%; in experiment [6], 91%. For the same molecule, the residual activity in [7] came out at 87%; in experiment [8], 95%; in experiment [9] it was 97%; in experiment [10], 102%; in experiment [11], 79%; in [12] it was 80%. Also, the residual activity in experiment [13] is 67%; in [14] it was 100%; in [15], 81%; in [16] it was 100%; in [17] it was 89%; in [18], 86%. In addition, the residual activity in [19] came to 88%.
Regarding `O=C(c1ccccc1)c1ccc(N2CCOCC2)cc1O`, the residual activity turned out to be 83% in [1]; 119% in experiment [2]; 112% in experiment [3]; 113% in experiment [4]; 94% in [6]; 119% in [20]. The residual activity in experiment [7] was 72%; in experiment [10], 96%; in experiment [11], 97%; in [13], 88%; in experiment [14], 91%; in experiment [15] it was 96%. For the same molecule, the residual activity came to 89% in experiment [17] and 87% in experiment [18].
For `O=C(CCCc1ccc(-c2ccccc2F)cc1)Nc1ccc(O)cc1`, the residual activity in [1] was 102%; in experiment [2], 83%; in [3], 107%; in [4] it was 105%; in experiment [20] it was 96%; in experiment [7] it was 98%. Also, the residual activity in experiment [8] is 101%; in experiment [9] it was 92%; in experiment [10], 102%; in [11], 94%; in experiment [12], 104%; in [13], 99%. Further, the residual activity in experiment [14] was determined as 111%; in [15] it was 99%; in [16], 103%; in experiment [17], 98%; in experiment [18] it was 98%; in [19], 105%.
Take `COc1ccc(Cl)cc1NC(=O)Nc1cc(C)nc2ccccc12`: the residual activity in experiment [1] was determined as 60%; in experiment [2] it was 64%; in experiment [3], 77%; in experiment [4], 100%; in [7] it was 88%; in experiment [10] it was 93%. In addition, the residual activity in experiment [11] amounted to 91%; in experiment [15], 77%; in experiment [16], 95%; in [17] it was 83%; in experiment [18] it was 80%; in experiment [19], 90%.
As for `Nc1nc(Nc2ccc(S(N)(=O)=O)cc2)nn1C(=O)c1c(F)cccc1F`, the residual activity was found to be 55% in experiment [1]; 12% in [2]; 40% in experiment [3]; 15% in [4]; 1% in [5]; 0% in experiment [6]. Further, the residual activity in experiment [20] is -1%; in [7], 1%; in experiment [8] it was 2%; in [9], -1%; in experiment [10] it was 3%; in [11] it was 0%. Moreover, the residual activity in [12] is 0%; in experiment [13] it was 0%; in [14], -1%; in experiment [15] it was 0%; in experiment [16], 57%; in experiment [17], 12%. Further, the figures for the residual activity in experiment [18] and in experiment [19] were 57% and 10%, respectively.
Consider `CC(C)c1nn(-c2c(Cl)cccc2Cl)c2nc(Cc3ccc(OCCO)cc3)[nH]c(=O)c12`, for which the residual activity turned out to be 70% in [1]; 78% in experiment [2]; 93% in [4]; 3% in experiment [5]; 0% in experiment [6]; 0% in experiment [20]. Moreover, the residual activity in experiment [7] was 0%; in experiment [8], -1%; in experiment [9], -3%; in experiment [10], -1%; in experiment [11] it was -1%; in [12] it was 0%. In addition, the residual activity was -1% in experiment [13]; -1% in experiment [14]; -1% in experiment [15]; 43% in experiment [16]; 9% in [17]; 15% in experiment [18]. Moreover, the residual activity in [19] worked out at 1%.
